Assay outcomes deposited in PubChem by National Center for Advancing Translational Sciences (NCATS).
GLP1R cytotox: cytotoxicity in counter-screen for GLP-1R inverse agonists; HEK293 cAMP-luciferase reporter cells, luminescence, 24 h; Potency, µM (series often up to 38.3 µM), usual class: inhibitors; 410,000 tested, 0.13% active; AID 624418;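 further: loss of luciferase light is scored as toxicity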
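Luminescence readout: signal drop marks cytotoxicity. Plated cells grew 12 h at 37 °C, 5% CO2, received 23 nL compound for 24 h, then got luciferase reagent, read after 12 min at RT.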
GLP1R ag: GLP-1 receptor (human) agonism. P43220. HEK293 GLP-1R CRE-luciferase, luminescence, 4-6 h; cells express a hypersensitive GLP-1R form. Potency, µM (doses to about 45.6 µM), actives largely listed as activators. 380,000 tested, 0.007% active
RORgamma inh: ROR gamma (mouse) transcription inhibition; 310,000 tested, 5.4% active; P51450; Drosophila S2 Gal4-RORgamma UAS-luciferase reporter, 20 h; Potency, µM (titrated, usually from 53.6 µM), most hits filed as inhibitors; further: nearly all actives have a fitted effect of over 60% in size
Target sequence (P51450 whole entry, looked up, the tested form may be a part): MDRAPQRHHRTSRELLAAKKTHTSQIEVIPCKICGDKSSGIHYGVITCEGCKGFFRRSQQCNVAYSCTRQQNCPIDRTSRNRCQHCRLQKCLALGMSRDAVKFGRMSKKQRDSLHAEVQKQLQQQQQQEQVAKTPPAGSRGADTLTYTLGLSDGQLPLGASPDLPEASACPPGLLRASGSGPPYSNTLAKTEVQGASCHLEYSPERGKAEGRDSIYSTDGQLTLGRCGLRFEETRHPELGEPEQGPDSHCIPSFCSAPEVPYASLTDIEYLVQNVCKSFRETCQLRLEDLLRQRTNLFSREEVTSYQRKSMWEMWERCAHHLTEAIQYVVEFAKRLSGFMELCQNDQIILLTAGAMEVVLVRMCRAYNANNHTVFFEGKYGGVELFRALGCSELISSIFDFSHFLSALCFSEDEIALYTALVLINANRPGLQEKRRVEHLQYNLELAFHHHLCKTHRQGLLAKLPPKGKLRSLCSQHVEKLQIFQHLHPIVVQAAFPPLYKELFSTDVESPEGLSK
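Stable Schneider cell line, Gal4 DNA-binding domain fused to ROR gamma, UAS-luciferase. Cmpd 1 hr RT → CuSO4 700 uM final → 20 hr RT → luciferase reagent 10 min → luminescence.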
Gal4-VP16 FLuc: inhibits Gal4-VP16 luciferase reporter, ROR gamma counter-screen; Drosophila S2 Gal4-VP16 UAS-luciferase, luminescence, 20 h; Potency, µM (top dose mostly 53.6 µM), actives largely listed as inhibitors; 310,000 tested, 3.5% active; AID 2546;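 further: Gal4-VP16 expression switched on by copper sulfate through the metallothionein promoter; nearly all actives have a fitted effect of over 50% in size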
GLP-1R inv ag: inverse agonists of human GLP-1 receptor; 410,000 tested, 1.6% active; Potency, µM (series often up to 38.3 µM), actives largely listed as inhibitors; HEK293 GLP-1R CRE-luciferase, luminescence, 24 h; GLP-1R form is constitutively active; P43220; AID 624417; further: nearly all actives have a fitted effect of over 55% in size
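GLP-1R inverse agonism mode: basal reporter luminescence in engineered HEK293 cells measured after one day of compound exposure at 37 deg C, with a 12 min room-temperature detection step.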
A number is an active result; ! = not confirmed by another sample; [ ] = remark or other dose. Rows were chosen to be rich in hits. Some 5.9% of all compounds tested hit in one or more screens of this group. The call rests on the fitted dose curve; in most records, active means well fitted curve in the direction sought with a large enough effect; inconclusive means small, poorly fitted or top-dose-only effect, or another doubt; inactive means no such curve, though single readings can be large; an effect the other way counts as inactive or inconclusive.

What do the screens show for `C/C(=N\Nc1nc(C)cc(C)n1)c1ccc(N2CCOCC2)cc1`?
GLP1R cytotox: inactive; GLP1R ag: inactive; RORgamma inh: 11µM; Gal4-VP16 FLuc: inactive; GLP-1R inv ag: inactive

How did NCCC(O)C(=O)NC1C[C@@H](N)[C@H](O[C@@H]2OC(CN)C(O)C(O)C2O)C(O)[C@H]1O[C@H]1OC(CO)C(O)C(N)C1O (some centres undefined) do in these assays?
RORgamma inh: inactive; Gal4-VP16 FLuc: inactive

Results for Cc1ncc(CO)c(/C=N/NC(=O)c2cc(Br)ccc2O)c1O ?
GLP1R cytotox: inactive; GLP1R ag: inactive; RORgamma inh: inactive; Gal4-VP16 FLuc: inactive; GLP-1R inv ag: inactive

How did C=C1C(=O)OC2C1CC/C(C)=C/CCC1(C)OC21 (centres undefined) do in these assays?
RORgamma inh: 4.5µM; Gal4-VP16 FLuc: 4µM

Results for OC[C@H]1NC[C@@H](O)[C@@H](O)[C@@H]1O ?
RORgamma inh: inactive; Gal4-VP16 FLuc: inactive

Results for O=C(Cn1c(SCc2cccc(F)c2)nc2cccnc21)Nc1ccc(F)c(Cl)c1 ?
GLP1R cytotox: inactive; GLP-1R inv ag: inconclusive

What do the screens show for `CCOC(=O)c1cc(N2CCCCC2)nc2ccccc12`?
GLP1R cytotox: inactive; GLP1R ag: inactive; GLP-1R inv ag: 7.9µM

What do the screens show for `COc1ccc(S(=O)(=O)N(CC(=O)Nc2ccc(OC)cc2OC)c2ccc(Cl)cc2)cc1`?
GLP1R cytotox: inactive; GLP1R ag: inactive; GLP-1R inv ag: inconclusive

How did COc1ccc(-c2cc(C(=O)OCC(=O)c3c(N)n(C)c(=O)n(C)c3=O)c3ccccc3n2)cc1 do in these assays?
GLP1R cytotox: inactive; GLP1R ag: inactive; RORgamma inh: inactive; Gal4-VP16 FLuc: inactive; GLP-1R inv ag: inactive

How did COC(=O)c1ccccc1NC(=O)CSc1nc(C)cc(C)n1 do in these assays?
GLP1R cytotox: inactive; GLP1R ag: inactive; RORgamma inh: inactive; Gal4-VP16 FLuc: inactive; GLP-1R inv ag: inactive

How did N#CCCN(Cc1cccnc1)C(=S)NC(=O)c1ccccc1 do in these assays?
GLP1R cytotox: inactive; GLP1R ag: inactive; GLP-1R inv ag: inactive

How did COc1ccc(C(=O)NCC(=O)c2ccccc2)cc1 do in these assays?
GLP1R cytotox: inactive; GLP1R ag: inactive; RORgamma inh: 10µM; Gal4-VP16 FLuc: inactive; GLP-1R inv ag: inactive

How did S=c1nc(NCCc2ccccc2Cl)c2ccccc2[nH]1 do in these assays?
GLP1R cytotox: inactive; GLP1R ag: inactive; RORgamma inh: 1.6µM; Gal4-VP16 FLuc: 6.3µM; GLP-1R inv ag: inactive

Results for CCCCC(=O)NC(=S)Nc1cccc(NC(=O)c2ccccc2)c1 ?
GLP1R cytotox: inactive; GLP1R ag: inactive; RORgamma inh: 2.2µM; Gal4-VP16 FLuc: 7.9µM; GLP-1R inv ag: inconclusive

What do the screens show for `O=C(c1ccc(Cl)cc1)N(Cc1ccco1)Cc1ccco1`?
GLP1R cytotox: inactive; GLP-1R inv ag: inactive

Results for CC(C)=CCc1c(O)cc(O)c2c(=O)c3c(CC=C(C)C)c(O)ccc3oc12 ?
GLP1R cytotox: inconclusive; GLP1R ag: inactive; GLP-1R inv ag: 10µM

How did COCCCNC(=S)NNC(=O)Cn1nc(C)c(Br)c1C do in these assays?
GLP1R cytotox: inactive; GLP1R ag: inactive; RORgamma inh: 3.2µM; Gal4-VP16 FLuc: 11µM; GLP-1R inv ag: inactive

Results for Cc1ccnc(NC(=O)c2ccc(OCC3CCCO3)cc2)c1 (centres undefined) ?
GLP1R cytotox: inactive; GLP1R ag: inactive; GLP-1R inv ag: 5.6µM

How did CN(C)S(=O)(=O)c1ccc(C(=O)NCc2ccc3[nH]c4c(c3c2)CCCC4)cc1 do in these assays?
GLP1R cytotox: inactive; GLP1R ag: inactive; RORgamma inh: inconclusive; Gal4-VP16 FLuc: inactive; GLP-1R inv ag: inactive

Results for Cc1cccc(C2=NN(c3ccc(Br)cc3)[C@@H](C(=O)N3CCOC3=O)[C@@H]2c2ccc(F)cc2)c1 ?
GLP1R cytotox: inactive; GLP1R ag: inactive; RORgamma inh: inactive; Gal4-VP16 FLuc: inactive; GLP-1R inv ag: 8.9µM

Results for O=C(Nc1ccccc1O)c1ccccc1O ?
GLP1R cytotox: inactive; GLP1R ag: inactive; RORgamma inh: inconclusive; Gal4-VP16 FLuc: inconclusive; GLP-1R inv ag: inactive

How did CC(=O)NC(=S)Nc1ccc([N+](=O)[O-])cc1C do in these assays?
GLP1R cytotox: inactive; GLP1R ag: inactive; RORgamma inh: inactive; Gal4-VP16 FLuc: inactive; GLP-1R inv ag: inactive

What do the screens show for `CN1CCCC2(CCCN(Cc3nc(Cc4cccc(C(F)(F)F)c4)no3)C2)C1` (centres undefined)?
GLP1R cytotox: inactive; GLP1R ag: inactive; RORgamma inh: inactive; Gal4-VP16 FLuc: inactive; GLP-1R inv ag: inconclusive

What do the screens show for `Cc1ccc(Cl)cc1NC(=S)N(CCCN1CCOCC1)Cc1ccccn1`?
GLP1R cytotox: inactive; GLP1R ag: inactive; RORgamma inh: inactive; Gal4-VP16 FLuc: inactive; GLP-1R inv ag: inactive

How did CC(C)(C)c1ccc(OCc2ccc(C(=O)N/N=C/c3ccc(O)c(O)c3)cc2)cc1 do in these assays?
GLP1R cytotox: inconclusive; GLP1R ag: inactive; RORgamma inh: inconclusive; Gal4-VP16 FLuc: 16µM; GLP-1R inv ag: inconclusive

How did COc1cccc(/C=C2\SC(=S)N(CCCC(=O)N3CCCC3)C2=O)c1 do in these assays?
GLP1R cytotox: inconclusive; GLP1R ag: inactive; RORgamma inh: 2.5µM; Gal4-VP16 FLuc: inactive; GLP-1R inv ag: 5µM

Results for COc1ccccc1CN(Cc1ccco1)c1cnc(S(C)(=O)=O)nc1C(=O)Nc1cc(C)ccc1C ?
GLP1R cytotox: inactive; GLP-1R inv ag: inconclusive

What do the screens show for `CCOC(=O)c1cccc(NC(=O)CC2C(=O)N(c3ccc(OC)cc3)C(=O)N2C2CCCC2)c1` (centres undefined)?
GLP1R cytotox: inactive; GLP-1R inv ag: inactive

How did CCOC(=O)Cc1cc(=O)n2[nH]c(C)c(-c3ccc(Cl)cc3)c2n1 do in these assays?
GLP1R cytotox: inactive; GLP1R ag: inactive; RORgamma inh: 11µM; Gal4-VP16 FLuc: inconclusive; GLP-1R inv ag: inconclusive

How did CN(C)S(=O)(=O)N(CC(=O)NCCSCc1c(F)cccc1Cl)c1ccccc1 do in these assays?
GLP1R cytotox: inactive; GLP1R ag: inactive; GLP-1R inv ag: inactive

What do the screens show for `O=C(O)c1ccc(NCc2ccc3c(c2)OCO3)cc1`?
GLP1R cytotox: inactive; GLP1R ag: inactive; RORgamma inh: 4µM; Gal4-VP16 FLuc: 1.3µM; GLP-1R inv ag: inactive

What do the screens show for `Oc1ccc(/C=C/c2cc(O)cc(O)c2)cc1`?
GLP1R cytotox: inactive; GLP1R ag: inactive; RORgamma inh: 2µM; Gal4-VP16 FLuc: 14µM!; GLP-1R inv ag: inconclusive

What do the screens show for `Cc1ccccc1CSc1nc2c(sc3ccccc32)c(=O)n1CCCC(=O)NCCCOC(C)C`?
GLP1R cytotox: inactive; GLP-1R inv ag: inactive
